Test results: PubChem BioAssay
Calls of active or inactive are those of the source. Unless noted, the rule behind the calls is not given here.

Columns and labels:
[1] = anti-His antibody binders, primary screen, artefact control for SMM control protein annotation, biochemical, small-molecule microarray, 635 nm fluorescence (AID 1128); settings: anti-His Alexa647 antibody binding, higher = more signal;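 note: score merges feature fluorescence with signal-to-noise for each printed compound spot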
[2] = tested on: Human papillomavirus type 1a E7 protein (residues 1-88); experiment: HPV1a E7 small-molecule binders, primary screen, biochemical, small-molecule microarray, residues 1-88, 635 nm (AID 1129); settings: small-molecule microarray binding, fluorescence 635 nm; higher = more signal
[3] = molecular target: Focal adhesion kinase 1 (Homo sapiens) (UniProt Q05397); experiment: small-molecule microarray binders of FAK, primary screen, biochemical, 635/667 nm fluorescence, BSA, DTT (AID 1130); settings: PTK2 binding, 635 nm fluorescence, higher = more signal;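 note: composite of spot emission at 667 nm and signal to noise over triplicate slides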
Focal adhesion kinase 1 (Homo sapiens), sequence (Q05397 whole entry, looked up): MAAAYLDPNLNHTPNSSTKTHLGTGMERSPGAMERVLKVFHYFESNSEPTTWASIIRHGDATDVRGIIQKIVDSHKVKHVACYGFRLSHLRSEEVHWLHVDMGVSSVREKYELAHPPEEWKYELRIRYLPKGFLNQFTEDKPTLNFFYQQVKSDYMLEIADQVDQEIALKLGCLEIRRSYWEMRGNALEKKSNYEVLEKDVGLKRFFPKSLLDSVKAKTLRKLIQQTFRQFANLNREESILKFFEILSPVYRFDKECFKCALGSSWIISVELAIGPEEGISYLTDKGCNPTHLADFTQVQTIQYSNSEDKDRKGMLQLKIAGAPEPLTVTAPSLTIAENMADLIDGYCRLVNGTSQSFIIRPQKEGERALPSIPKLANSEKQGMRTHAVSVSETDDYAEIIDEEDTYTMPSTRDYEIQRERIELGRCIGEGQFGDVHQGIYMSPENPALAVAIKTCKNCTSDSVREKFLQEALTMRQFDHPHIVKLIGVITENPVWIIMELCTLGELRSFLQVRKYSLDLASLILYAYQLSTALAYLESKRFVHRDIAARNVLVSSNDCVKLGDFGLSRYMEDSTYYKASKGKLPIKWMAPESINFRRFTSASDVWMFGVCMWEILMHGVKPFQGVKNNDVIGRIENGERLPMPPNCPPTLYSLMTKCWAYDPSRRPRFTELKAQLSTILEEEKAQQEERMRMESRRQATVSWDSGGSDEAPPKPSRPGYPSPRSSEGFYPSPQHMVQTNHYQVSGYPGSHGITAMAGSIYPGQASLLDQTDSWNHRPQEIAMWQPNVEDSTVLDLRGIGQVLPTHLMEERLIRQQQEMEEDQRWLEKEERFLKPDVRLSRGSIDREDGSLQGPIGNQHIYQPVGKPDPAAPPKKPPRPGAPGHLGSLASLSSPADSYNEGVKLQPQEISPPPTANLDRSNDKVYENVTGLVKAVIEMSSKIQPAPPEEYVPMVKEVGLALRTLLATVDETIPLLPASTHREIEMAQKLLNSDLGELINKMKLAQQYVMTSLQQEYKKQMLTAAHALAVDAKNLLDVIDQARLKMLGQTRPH

[4] = tested on: Fibrinogen (Alexa647-labelled); experiment: fibrinogen binders on compound microarrays, profiling panel, artefact control for SMM control-protein annotation, biochemical, small-molecule microarray, 635/667 nm fluorescence (AID 1131); settings: fibrinogen-A647 binding fluorescence, higher = more signal;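 note: z-score merges 667 nm fluorescence with per-spot signal-to-noise over triplicate slides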
[5] = molecular target: Follistatin (Homo sapiens) (UniProt P19883); experiment: follistatin binders on small-molecule microarrays, primary screen, biochemical, small-molecule microarray, 635/667 nm fluorescence (AID 1132); settings: FST binding, 635 nm fluorescence, higher = more signal
Follistatin (Homo sapiens), sequence (P19883 whole entry, looked up): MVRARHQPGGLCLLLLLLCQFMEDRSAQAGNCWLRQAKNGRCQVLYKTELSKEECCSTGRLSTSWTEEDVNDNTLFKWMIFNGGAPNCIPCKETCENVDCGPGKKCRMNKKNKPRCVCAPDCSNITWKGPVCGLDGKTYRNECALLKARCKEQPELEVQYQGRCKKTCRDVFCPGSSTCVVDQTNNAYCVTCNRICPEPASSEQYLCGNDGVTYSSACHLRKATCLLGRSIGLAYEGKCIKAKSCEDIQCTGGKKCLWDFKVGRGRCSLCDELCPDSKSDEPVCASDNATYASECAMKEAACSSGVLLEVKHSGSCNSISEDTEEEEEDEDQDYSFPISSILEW

[6] = molecular target: Fibroblast growth factor 2 (Homo sapiens) (UniProt P09038); experiment: FGF2 binders on small-molecule microarrays, primary screen, biochemical, small-molecule microarray, 635/667 nm fluorescence (AID 1133); settings: small-molecule microarray binding, FGF2, fluorescence 635/667; higher = more signal
Fibroblast growth factor 2 (Homo sapiens), sequence (P09038 whole entry, looked up): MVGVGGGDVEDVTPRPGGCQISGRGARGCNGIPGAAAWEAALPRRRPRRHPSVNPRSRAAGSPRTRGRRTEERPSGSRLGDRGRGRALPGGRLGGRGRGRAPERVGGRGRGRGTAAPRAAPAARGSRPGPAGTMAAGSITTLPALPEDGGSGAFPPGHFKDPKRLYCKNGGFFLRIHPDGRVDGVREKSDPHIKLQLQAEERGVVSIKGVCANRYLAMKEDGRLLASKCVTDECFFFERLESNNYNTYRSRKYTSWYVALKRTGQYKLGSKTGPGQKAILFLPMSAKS

[7] = mitochondrial membrane potential change in A549 cells, profiling panel, cell-based, JC-1 fluorescence, basal, 24 h, 100 nL (AID 1138); settings: higher = more signal;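 note: A549 lung adenocarcinoma cells under basal conditions with no added stimulus; test concentration not given here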
Lefty1 = Lefty1 binders on small-molecule microarrays, primary screen, biochemical, small-molecule microarray, 635/667 nm fluorescence (AID 1139); settings: small-molecule microarray binding, fluorescence 635/667; higher = more signal
[8] = tested on: wheat germ agglutinin (Triticum aestivum), Alexa647-labelled; experiment: wheat germ agglutinin binders on compound microarrays, profiling panel, artefact control for SMM control-protein annotation, biochemical, small-molecule microarray, 635/667 nm fluorescence (AID 1140); settings: WGA-A647 binding, 635 nm fluorescence, higher = more signal;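 note: score merges 667 nm feature emission with signal to noise over triplicate slides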
[9] = molecular target: Luciferin 4-monooxygenase (Photinus pyralis) (UniProt P08659); experiment: firefly luciferase enzyme inhibitors, primary screen, biochemical, luminescence, purified enzyme, 2006 set (AID 1141); settings: SteadyGlo luminescence, 30 min, higher = more signal, called active from +8 up or from −8 down;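 note: cell-free assay with purified firefly luciferase at 100 ng per well in PBS; test concentration not given here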
Luciferin 4-monooxygenase (Photinus pyralis), sequence (P08659 whole entry, looked up): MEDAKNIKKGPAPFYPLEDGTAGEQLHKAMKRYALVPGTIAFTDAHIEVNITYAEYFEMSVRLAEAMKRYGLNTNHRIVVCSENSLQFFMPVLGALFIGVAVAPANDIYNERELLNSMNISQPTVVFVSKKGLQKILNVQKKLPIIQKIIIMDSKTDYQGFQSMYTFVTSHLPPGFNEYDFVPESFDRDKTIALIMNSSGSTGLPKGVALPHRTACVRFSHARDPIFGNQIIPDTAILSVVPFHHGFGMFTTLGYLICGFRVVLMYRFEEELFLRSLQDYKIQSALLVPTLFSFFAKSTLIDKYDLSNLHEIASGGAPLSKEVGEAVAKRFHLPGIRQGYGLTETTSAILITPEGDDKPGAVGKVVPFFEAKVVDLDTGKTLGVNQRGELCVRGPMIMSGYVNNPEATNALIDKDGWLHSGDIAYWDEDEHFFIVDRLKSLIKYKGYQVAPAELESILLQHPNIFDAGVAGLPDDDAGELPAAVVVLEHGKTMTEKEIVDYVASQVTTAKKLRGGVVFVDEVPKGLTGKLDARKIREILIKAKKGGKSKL

[10] = tested on: Wnt5a (protein binding on small-molecule microarray); experiment: Wnt5a binders on small-molecule microarray, primary screen, biophysical, 635/667 nm fluorescence (AID 1142); settings: 635 nm fluorescence, higher = more signal;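 note: fluorescence read at 667 nm with signal to noise per printed feature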
[11] = cell viability in Huh7 cells, primary screen, cytotoxicity control for HCV replication inhibitor project, CellTiter-Glo luminescence, basal, 48 h (AID 1143); settings: Huh7 HCV replicon, higher = more signal, called active from +8 up or from −8 down;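 note: Huh7 hepatoma cells carrying a hepatitis C replication reporter with no stimulus; test concentration not given here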
[12] = P. aeruginosa biofilm formation inhibitors, primary screen, PAO1 strain, BacTiter-Glo luminescence, LB-PBS (AID 1144); settings: 12 h, higher = more signal
[13] = CREB reporter modulators without forskolin, primary screen, cell-based, PC12, CRE-LacZ reporter, unstimulated (AID 1145); settings: no forskolin, luminescence, 4.5 h, higher = more signal, called active from +8 up or from −8 down
[14] = CREB reporter modulators under forskolin, primary screen, cell-based, PC12, CRE-LacZ reporter, forskolin-stimulated (AID 1146); settings: luminescence, 4.5 h, higher = more signal, called active from +8 up or from −8 down;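 note: PC12 cells with 6xCRE LacZ reporter stimulated by forskolin 10 µM; beta-galactosidase reporter signal reflecting CREB driven transcription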
[15] = molecular target: Streptavidin (Streptomyces avidinii) (UniProt P22629); experiment: streptavidin binders on small-molecule microarray, primary screen, artefact control for SMM compound annotation, biophysical, 635/667 nm fluorescence (AID 1147); settings: streptavidin binding, higher = more signal;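 note: signal reflects streptavidin binding to arrayed compounds as a control protein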
Streptavidin (Streptomyces avidinii), sequence (P22629 whole entry, looked up): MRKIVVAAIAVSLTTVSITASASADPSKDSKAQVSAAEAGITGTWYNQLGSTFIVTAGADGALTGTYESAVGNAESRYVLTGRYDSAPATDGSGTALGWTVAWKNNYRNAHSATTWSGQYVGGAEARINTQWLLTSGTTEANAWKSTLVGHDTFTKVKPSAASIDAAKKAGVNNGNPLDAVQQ

[16] = small-molecule binders of probe aInhba, primary screen, biochemical, small-molecule microarray, 635/667 nm fluorescence (AID 1148); settings: higher = more signal;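 note: score merges 667nm spot fluorescence with signal-to-noise for antibody binding to printed compounds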
Torsin-1A (Homo sapiens) [17] = molecular target: Torsin-1A (Homo sapiens) (UniProt O14656); experiment: torsin A binders from cell lysate, primary screen, small-molecule microarray, wild-type, 635/667 nm (AID 1149); settings: COS7 hTOR1A-WT lysate, 635 nm fluorescence, higher = more signal
Torsin-1A (Homo sapiens), sequence (O14656 whole entry, looked up): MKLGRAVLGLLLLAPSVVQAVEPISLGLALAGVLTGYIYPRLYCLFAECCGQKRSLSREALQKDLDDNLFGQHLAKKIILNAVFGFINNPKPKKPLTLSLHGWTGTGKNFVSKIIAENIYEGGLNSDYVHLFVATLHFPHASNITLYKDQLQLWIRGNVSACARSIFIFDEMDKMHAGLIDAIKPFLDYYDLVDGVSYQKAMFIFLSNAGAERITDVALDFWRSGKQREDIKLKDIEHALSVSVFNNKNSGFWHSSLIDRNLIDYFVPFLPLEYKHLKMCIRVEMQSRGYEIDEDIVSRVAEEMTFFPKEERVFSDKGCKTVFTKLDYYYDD

Torsin-1A (Homo sapiens) [18] = molecular target: Torsin-1A (Homo sapiens) (UniProt O14656); experiment: small-molecule binders of mutant TOR1A in lysate, primary screen, cell lysate, small-molecule microarray, COS7 lysate, 635/667 nm fluorescence (AID 1150); settings: COS7 hTOR1A mutant lysate, 635 nm fluorescence, higher = more signal;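 note: score pools 667 nm emission and signal to noise measuring lysate protein binding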
[19] = tested on: Sonic hedgehog protein (Shh); experiment: small-molecule binders of Shh protein, primary screen, biochemical, small-molecule microarray, 635/667 nm fluorescence (AID 1151); settings: small-molecule microarray binding, 635 nm fluorescence; higher = more signal;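 note: Shh protein binding to compounds spotted on small-molecule microarray slides; score combines spot fluorescence intensity with signal-to-noise across triplicate slides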

| Compound | composite z-score [1] | composite z-score [2] | composite z-score [3] | composite z-score [4] | composite z-score [5] | composite z-score [6] | z-score [7] | composite z-score (Lefty1) | composite z-score [8] | z-score [9] | composite z-score [10] | z-score [11] | z-score [12] | z-score [13] | z-score [14] | composite z-score [15] | composite z-score [16] | composite z-score (Torsin-1A (Homo sapiens) [17]) | composite z-score (Torsin-1A (Homo sapiens) [18]) | composite z-score [19] |
| --- | --- | --- | --- | --- | --- | --- | --- | --- | --- | --- | --- | --- | --- | --- | --- | --- | --- | --- | --- | --- |
| COC(=O)[C@@]1(Cc2ccc(OC)cc2)[C@H]2c3cc(C(=O)N4CCCC4)n(CCF)c3C[C@H]2CN1C(=O)c1ccccc1 | 2.31 | 1.17 | 0.896 | 1.04 | 0.411 | -0.0251 | -1.32 | -0.3 | 1.06 | 1.49 (inactive) | 2.55 | -2.46 (inactive) | -0.129 (inactive) | 0.972 (inactive) | 0.325 (inactive) | 1.5 | 2.05 | -0.0089 | 0.619 | -0.801 |
| CCCCC(O)C1C=CC2C(=O)N(Cc3ccccc3)C(=O)C2N1n1cnnc1 (stereo not given) | 2.39 | 0.433 | 0.242 | 0.892 | 0.457 | -0.0025 | -0.721 | 0.289 | 0.652 | 1.48 (inactive) | 0.0687 | -4.01 (inactive) | -0.372 (inactive) | 0.519 (inactive) | -0.422 (inactive) | 0.416 | -0.0477 | 0.0569 | -0.459 | 0.22 |
| COCCOC(=O)N1C(=O)[C@@]2(c3cc(C#Cc4ccc(OC)cc4)ccc31)[C@H](c1ccc(OCCO)cc1)N1[C@H](c3ccccc3)[C@H](c3ccccc3)OC(=O)[C@H]1[C@@H]2C(N)=O | 2.14 | 1.13 | 1.03 | 0.519 | 1.41 | 1.31 | -1.28 | 1.39 | 1 | -0.35 (inactive) | 0.41 | -2.73 (inactive) | 0.854 (inactive) | -1.15 (inactive) | -1.28 (inactive) | 0.879 | 0.187 | 0.428 | 0.835 | 1.96 |
| C[N+](C)(C)CCCC[C@@H]1NC(=O)[C@@H]2C[C@H](C(=O)NCCCCCNC(=O)CS)[C@H](c3cccc(OCCO)c3)N2C1=O | 0.664 | 0.14 | 0.0046 | 0.909 | 1.25 | 1.5 | 1.71 | 0.272 | 0.134 | -1.68 (inactive) | 0.623 | -0.192 (inactive) | 0.152 (inactive) | 0.688 (inactive) | 0.478 (inactive) | 0.0879 | 0.0636 | 0.628 | 0.186 | 1.38 |
| O=c1c2ccc(Br)cc2nc(-c2ccccc2)n1Cc1cccc(O)c1 | 0.741 | 0.988 | 0.551 | 0.671 | 0.346 | 0.283 | 0.836 | -0.0693 | 1.05 | -0.273 (inactive) | 0.153 | -0.913 (inactive) | 0.32 (inactive) | 0.272 (inactive) | -1.17 (inactive) | 0.669 | 0.229 | 1.45 | 1.88 | 0.332 |
